Reference: PubChem BioAssay (NCATS)
Inconclusive results are not listed. Calls of active or inactive are those of the source. Calls follow the shape of the dose curve; as a rule, active = well fitted curve in the direction sought with a large enough effect; inconclusive = small, poorly fitted or top-dose-only effect, or another doubt; inactive = no such curve, though single readings can be large; an effect the other way counts as inactive or inconclusive.

What follows are compounds tested against Cytochrome P450 2C9 (Homo sapiens) (UniProt P11712) (assay: qHTS Assay for Inhibitors and Substrates of Cytochrome P450 2C9 (AID 883; also: nearly all actives have a fitted effect of over 60% in size; as to Activity change, negative = inhibition: % is scaled to controls: 0 for no effect and ±100 for the full control effect)). Details: recombinant CYP2C9, luciferin-H luminescence, 60 min; series mostly up to 57.1 µM.
Method in brief: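 Human CYP2C9 (10nM) with Luciferin-H at 100uM (its KM) in 25mM KPO4; compound preincubated 10 min at 37C, then NADPH regeneration for 60 min at 37C. Luciferin read by luminescence after detection reagent; normalized to 57uM sulphaphenazole as full inhibition.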
Potency is read from the fitted curve at half-maximal effect.

Sequence of Cytochrome P450 2C9 (Homo sapiens) (P11712 whole entry, looked up): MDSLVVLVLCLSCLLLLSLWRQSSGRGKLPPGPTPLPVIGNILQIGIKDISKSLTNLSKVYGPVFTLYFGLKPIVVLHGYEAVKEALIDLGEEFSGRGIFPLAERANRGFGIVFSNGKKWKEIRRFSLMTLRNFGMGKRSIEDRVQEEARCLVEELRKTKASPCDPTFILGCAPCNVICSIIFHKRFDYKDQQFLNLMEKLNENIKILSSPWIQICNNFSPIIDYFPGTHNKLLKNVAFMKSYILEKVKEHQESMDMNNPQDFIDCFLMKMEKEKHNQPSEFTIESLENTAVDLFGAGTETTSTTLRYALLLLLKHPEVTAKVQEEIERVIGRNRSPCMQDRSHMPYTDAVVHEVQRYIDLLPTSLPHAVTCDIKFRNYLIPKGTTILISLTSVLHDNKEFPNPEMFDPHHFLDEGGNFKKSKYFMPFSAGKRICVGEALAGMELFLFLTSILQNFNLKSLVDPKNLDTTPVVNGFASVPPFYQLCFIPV

Potency, active:
COc1c(O)cc2oc3cc(O)c(CC=C(C)C)c(O)c3c(=O)c2c1CC=C(C)C 5010 nM, O=c1c(-c2ccccc2)nc2cnc(Oc3cccc(Cl)c3)nc2n1C1CC1 251 nM

Activity change, negative = inhibition, inactive:
CS(=O)(=O)Nc1cccc(-c2cc(NCc3cccs3)ncn2)c1 35.3% [at 2.29 µM], Cc1cnc(CNc2cc(-c3ccccc3C(F)(F)F)ncn2)cn1 49.4% [at 2.29 µM], CNc1nc(-c2cccnc2)nc2ccccc12 82.3% [at 2.29 µM]

These compounds were tested against Cytochrome P450 3A4 (Homo sapiens) (UniProt P08684) (assay: qHTS Assay for Inhibitors and Substrates of Cytochrome P450 3A4 (AID 884; also: nearly all actives have a fitted effect of over 50% in size; as to Activity change, negative = inhibition: % is scaled to controls: 0 for no effect and ±100 for the full control effect)). Details: recombinant CYP3A4, Luciferin-PPXE luminescence; series mostly up to 57.1 µM.
Method in brief: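 20 nM human CYP3A4 with 25 uM Luciferin-PPXE (at KM) in 200 mM KPO4, preincubated 10 min with compound; NADPH regeneration started a 60 min RT reaction. Luciferin detected by luminescence, normalized to 57 uM ketoconazole as full inhibition.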

Sequence of Cytochrome P450 3A4 (Homo sapiens) (P08684 whole entry, looked up): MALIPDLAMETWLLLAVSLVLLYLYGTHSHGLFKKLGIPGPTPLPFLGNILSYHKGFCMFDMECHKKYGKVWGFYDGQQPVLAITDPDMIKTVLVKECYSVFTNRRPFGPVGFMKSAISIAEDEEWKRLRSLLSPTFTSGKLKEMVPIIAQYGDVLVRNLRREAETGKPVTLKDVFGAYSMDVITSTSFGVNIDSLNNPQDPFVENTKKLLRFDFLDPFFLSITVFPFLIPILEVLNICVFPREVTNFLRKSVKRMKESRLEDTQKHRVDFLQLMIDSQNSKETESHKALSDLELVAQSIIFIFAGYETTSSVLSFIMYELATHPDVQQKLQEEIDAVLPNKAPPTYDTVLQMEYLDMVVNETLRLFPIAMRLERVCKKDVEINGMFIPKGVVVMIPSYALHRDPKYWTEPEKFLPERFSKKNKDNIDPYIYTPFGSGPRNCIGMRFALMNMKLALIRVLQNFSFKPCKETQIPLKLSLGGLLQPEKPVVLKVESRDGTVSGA

Potency, inactive:
COc1c(O)cc2oc3cc(O)c(CC=C(C)C)c(O)c3c(=O)c2c1CC=C(C)C, COc1cccc(Cn2c(=O)c(-c3ccc(Cl)cc3)nc3cnc(N4CCN(C)CC4)nc32)c1, Cc1cnc(CNc2cc(-c3ccccc3C(F)(F)F)ncn2)cn1

Potency, active:
CNc1ncncc1-c1ccccc1C(F)(F)F 794 nM, COc1ccc(CNc2ccnc(-c3ccc(C(=O)N(C)C)cc3)n2)c(OC)c1 3980 nM, COc1ccc(CNc2cc(-c3cccnc3)ncn2)c(OC)c1 1580 nM, FC(F)(F)c1ccccc1-c1cncnc1NCc1cccnc1 631 nM, COc1ncc2nc(-c3cn(C)c4ccccc34)c(=O)n(C)c2n1 5010 nM, CN(C)C(=O)c1ccc(-c2cncnc2NCc2ccccc2)cc1 2510 nM, COc1ccccc1CNc1ncncc1-c1ccc(C(=O)N(C)C)cc1 2510 nM, COc1ccc(CNc2ncncc2-c2ccccc2C(F)(F)F)c(OC)c1 316 nM, CNc1ncncc1-c1ccccc1C 631 nM, COCCn1c(=O)c(-c2cccc(C#N)c2)nc2cnc(Oc3ccc(OC)cc3)nc21 2510 nM, c1ccc(CNc2ncncc2-c2cccnc2)cc1 1260 nM, COc1cccc(Cn2c(=O)c(CCc3ccccc3)nc3cncnc32)c1 2510 nM, CN(C)C(=O)c1ccc(-c2cncnc2NCc2cccnc2)cc1 5010 nM, N#Cc1cccc(-c2nccc(-n3ccnc3)n2)c1 2510 nM, c1ccc(CNc2ccnc(-c3ccc4c(c3)OCO4)n2)cc1 794 nM

What follows are compounds tested against Cytochrome P450 3A4 (Homo sapiens) (UniProt P08684) (assay: qHTS Assay for Activators of Cytochrome P450 3A4 (AID 885; also: nearly all actives have a fitted effect of over 65% in size)). Details: recombinant CYP3A4, Luciferin-PPXE luminescence, 60 min; series mostly up to 57.1 µM.
Method in brief: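 Quantitative HTS format: compounds preincubated with 20nM human CYP3A4 and Luciferin-PPXE substrate at KM, reaction started by NADPH regeneration, stopped after 60 min, luciferase luminescence read 20 min later.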

Potency, active:
COc1cccc(Cn2c(=O)c(-c3ccc(Cl)cc3)nc3cnc(N4CCN(C)CC4)nc32)c1 15800 nM, Cc1cnc(CNc2cc(-c3ccccc3C(F)(F)F)ncn2)cn1 6310 nM

Potency, inactive:
CNc1ncncc1-c1ccccc1C(F)(F)F, COc1ccc(CNc2ccnc(-c3ccc(C(=O)N(C)C)cc3)n2)c(OC)c1, COc1ccc(CNc2cc(-c3cccnc3)ncn2)c(OC)c1, CCNc1ncc2nc(-c3ccc(OC)cc3)c(=O)n(CCC#N)c2n1, FC(F)(F)c1ccccc1-c1cncnc1NCc1cccnc1, COc1ncc2nc(-c3cn(C)c4ccccc34)c(=O)n(C)c2n1, CN(C)C(=O)c1ccc(-c2cncnc2NCc2ccccc2)cc1, COc1ccccc1CNc1ncncc1-c1ccc(C(=O)N(C)C)cc1, COc1ccc(CNc2ncncc2-c2ccccc2C(F)(F)F)c(OC)c1, CNc1ncncc1-c1ccccc1C, COCCn1c(=O)c(-c2cccc(C#N)c2)nc2cnc(Oc3ccc(OC)cc3)nc21, COc1c(O)cc2oc3cc(O)c(CC=C(C)C)c(O)c3c(=O)c2c1CC=C(C)C, CS(=O)(=O)Nc1cccc(-c2cc(NCc3cccs3)ncn2)c1, COc1ccc(-c2nc3cnc(OC)nc3n(C)c2=O)cc1, c1ccc(CNc2ncncc2-c2cccnc2)cc1, COc1cccc(Cn2c(=O)c(CCc3ccccc3)nc3cncnc32)c1, CN(C)C(=O)c1ccc(-c2cncnc2NCc2cccnc2)cc1, N#Cc1cccc(-c2nccc(-n3ccnc3)n2)c1, CNc1nc(-c2cccnc2)nc2ccccc12, c1ccc(CNc2ccnc(-c3ccc4c(c3)OCO4)n2)cc1

Each compound was assayed against Cytochrome P450 2D6 (Homo sapiens) (UniProt P10635) (assay: qHTS Assay for Inhibitors and Substrates of Cytochrome P450 2D6 (AID 891; also: nearly all actives have a fitted effect of over 60% in size)). Details: recombinant CYP2D6, luciferin-ME EGE luminescence; series mostly up to 57.1 µM.
Method in brief: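 Human CYP2D6 (5 nM) with 30 uM Luciferin-ME EGE (at Km) in 100 mM KPO4, compound preincubated 10 min, then NADPH regeneration system for 60 min at room temperature. Luciferin read by luminescence; normalized to 1.43 uM quinidine.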

Sequence of Cytochrome P450 2D6 (Homo sapiens) (P10635 whole entry, looked up): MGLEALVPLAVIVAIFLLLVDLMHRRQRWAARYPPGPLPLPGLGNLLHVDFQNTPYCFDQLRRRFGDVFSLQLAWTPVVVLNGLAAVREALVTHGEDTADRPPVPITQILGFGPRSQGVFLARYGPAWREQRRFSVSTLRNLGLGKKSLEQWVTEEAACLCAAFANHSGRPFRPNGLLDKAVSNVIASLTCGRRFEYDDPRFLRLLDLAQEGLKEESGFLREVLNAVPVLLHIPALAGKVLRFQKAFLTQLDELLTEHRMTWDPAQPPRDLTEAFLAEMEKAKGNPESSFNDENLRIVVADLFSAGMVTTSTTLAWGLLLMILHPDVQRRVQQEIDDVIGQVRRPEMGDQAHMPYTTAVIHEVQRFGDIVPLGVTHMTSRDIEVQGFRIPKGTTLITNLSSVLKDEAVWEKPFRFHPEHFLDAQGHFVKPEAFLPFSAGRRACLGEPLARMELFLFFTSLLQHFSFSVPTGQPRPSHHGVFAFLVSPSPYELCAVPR

Potency, active:
COc1ccc(CNc2ncncc2-c2ccccc2C(F)(F)F)c(OC)c1 398 nM, COc1c(O)cc2oc3cc(O)c(CC=C(C)C)c(O)c3c(=O)c2c1CC=C(C)C 31600 nM, c1ccc(CNc2ccnc(-c3ccc4c(c3)OCO4)n2)cc1 1580 nM

What follows are compounds tested against Cytochrome P450 2C19 (Homo sapiens) (UniProt P33261) (assay: qHTS Assay for Inhibitors and Substrates of Cytochrome P450 2C19 (AID 899; also: nearly all actives have a fitted effect of over 60% in size)). Details: recombinant CYP2C19, luciferin-H EGE luminescence; series mostly up to 57.1 µM.
Method in brief: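 5 nM human CYP2C19 with 10uM Luciferin-H EGE (at KM) in 50mM KPO4, compound preincubated 10 min at 37C, then NADPH regeneration for 60 min at 37C. Luciferin read by luminescence after detection reagent; normalized to 57uM ketoconazole as full inhibition.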

Sequence of Cytochrome P450 2C19 (Homo sapiens) (P33261 whole entry, looked up): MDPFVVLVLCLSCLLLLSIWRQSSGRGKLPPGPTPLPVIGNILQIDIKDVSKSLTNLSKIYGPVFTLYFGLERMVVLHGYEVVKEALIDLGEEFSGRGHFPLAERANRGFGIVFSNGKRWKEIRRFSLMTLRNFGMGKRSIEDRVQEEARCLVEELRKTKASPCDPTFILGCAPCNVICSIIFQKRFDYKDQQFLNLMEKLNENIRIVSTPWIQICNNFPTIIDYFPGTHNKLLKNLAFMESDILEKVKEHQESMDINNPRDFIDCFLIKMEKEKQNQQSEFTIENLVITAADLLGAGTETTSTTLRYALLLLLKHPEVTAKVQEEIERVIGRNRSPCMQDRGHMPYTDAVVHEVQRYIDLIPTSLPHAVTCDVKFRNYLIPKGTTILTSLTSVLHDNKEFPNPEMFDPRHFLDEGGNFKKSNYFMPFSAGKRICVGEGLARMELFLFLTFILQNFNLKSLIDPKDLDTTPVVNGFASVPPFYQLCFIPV

Potency, inactive:
COc1ncc2nc(-c3cn(C)c4ccccc34)c(=O)n(C)c2n1

Potency, active:
FC(F)(F)c1ccccc1-c1cncnc1NCc1cccnc1 2510 nM, COc1ccc(CNc2ncncc2-c2ccccc2C(F)(F)F)c(OC)c1 1580 nM, COc1c(O)cc2oc3cc(O)c(CC=C(C)C)c(O)c3c(=O)c2c1CC=C(C)C 10000 nM, CN(C)C(=O)c1ccc(-c2cncnc2NCc2cccnc2)cc1 2510 nM, N#Cc1cccc(-c2nccc(-n3ccnc3)n2)c1 7940 nM, c1ccc(CNc2ccnc(-c3ccc4c(c3)OCO4)n2)cc1 2000 nM
